Data as given in PMC7862700, “An all-to-all approach to the identification of sequence-specific readers for epigenetic DNA modifications on cytosine”.

Assays:
Assay in all cases: DAPPL (digital affinity profiling via proximity ligation, sequencing); 10 mM Tris-HCl pH 7.5, 50 mM NaCl, 1 mM DTT, 4% glycerol, room temperature, 30 min; GST-TFs on glutathione beads, 16-mer random dsDNA library, 0.1% formaldehyde crosslink after washing; high values mean tight binding
Details in all cases: protein: recombinant; tags: N-terminal GST; dsDNA, one strand shown
[1] = biological target: T1, ETV3L (Homo sapiens, UniProt Q6ZN32 1-361)
T1 sequence: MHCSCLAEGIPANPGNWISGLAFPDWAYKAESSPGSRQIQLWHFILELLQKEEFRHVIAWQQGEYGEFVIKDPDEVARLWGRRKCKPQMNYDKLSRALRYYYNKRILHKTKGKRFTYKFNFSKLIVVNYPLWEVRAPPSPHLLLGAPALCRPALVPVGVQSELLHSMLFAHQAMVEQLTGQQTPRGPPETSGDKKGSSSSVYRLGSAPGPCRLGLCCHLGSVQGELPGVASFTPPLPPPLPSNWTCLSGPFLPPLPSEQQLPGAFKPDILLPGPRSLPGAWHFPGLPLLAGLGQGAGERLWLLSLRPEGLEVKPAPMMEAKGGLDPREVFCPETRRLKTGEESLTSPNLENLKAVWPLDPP
Outline: (§1)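 Pools were built from human transcription factors expressed in yeast as GST fusions, captured on glutathione beads and DNA-barcoded, along with a tag-only sample. Incubation with 200 nmole of a 16-mer random double-stranded DNA library lasted 30 min at room temperature in Tris/NaCl/DTT/glycerol buffer, and was followed by washing, 0.1% formaldehyde crosslinking, proximity ligation, PCR amplification and Illumina NextSeq500 sequencing. Binding signal is the quotient of each hexamer's read frequency for a factor and its frequency for the tag-only sample.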

[2] = biological target: T2, ETS2 (Homo sapiens, UniProt P15036 1-469)
T2 sequence: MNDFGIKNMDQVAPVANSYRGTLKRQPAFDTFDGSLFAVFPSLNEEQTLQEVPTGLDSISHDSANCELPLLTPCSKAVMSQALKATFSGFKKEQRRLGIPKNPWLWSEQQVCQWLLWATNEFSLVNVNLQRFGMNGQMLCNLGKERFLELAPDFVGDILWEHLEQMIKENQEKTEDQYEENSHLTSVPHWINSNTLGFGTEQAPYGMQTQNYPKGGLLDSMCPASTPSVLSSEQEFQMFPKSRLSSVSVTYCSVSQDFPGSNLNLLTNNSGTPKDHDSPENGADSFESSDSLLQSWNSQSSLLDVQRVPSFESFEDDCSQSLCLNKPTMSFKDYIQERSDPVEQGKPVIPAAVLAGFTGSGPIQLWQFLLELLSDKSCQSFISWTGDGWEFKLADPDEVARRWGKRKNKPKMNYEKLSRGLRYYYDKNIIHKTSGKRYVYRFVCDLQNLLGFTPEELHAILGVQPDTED
Outline: as §1

[3] = biological target: T3, SPDEF (Homo sapiens, UniProt O95238 1-335)
T3 sequence: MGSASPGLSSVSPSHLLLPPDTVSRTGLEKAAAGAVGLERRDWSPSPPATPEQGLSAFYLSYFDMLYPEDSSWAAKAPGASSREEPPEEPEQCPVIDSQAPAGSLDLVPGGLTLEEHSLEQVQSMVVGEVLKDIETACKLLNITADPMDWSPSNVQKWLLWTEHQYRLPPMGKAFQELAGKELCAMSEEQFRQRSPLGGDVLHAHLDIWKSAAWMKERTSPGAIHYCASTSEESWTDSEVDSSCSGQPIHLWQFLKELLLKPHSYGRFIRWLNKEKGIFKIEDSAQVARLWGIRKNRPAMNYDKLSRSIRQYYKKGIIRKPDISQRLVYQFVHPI
Outline: as §1

[4] = biological target: T4, ETV7 (Homo sapiens, UniProt Q9Y603 1-341)
T4 sequence: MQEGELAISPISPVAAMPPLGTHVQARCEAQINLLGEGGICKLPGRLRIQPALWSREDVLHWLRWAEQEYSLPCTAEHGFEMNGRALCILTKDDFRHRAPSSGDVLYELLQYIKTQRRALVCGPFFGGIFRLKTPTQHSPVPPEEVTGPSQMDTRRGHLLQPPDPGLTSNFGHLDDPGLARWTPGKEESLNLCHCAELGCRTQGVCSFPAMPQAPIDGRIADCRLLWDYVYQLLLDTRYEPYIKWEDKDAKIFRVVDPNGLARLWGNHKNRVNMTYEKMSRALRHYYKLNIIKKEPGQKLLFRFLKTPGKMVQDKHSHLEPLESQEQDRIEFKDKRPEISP
Outline: as §1

[5] = biological target: T5, ELF5 (Homo sapiens, UniProt Q9UKW6-2 1-255)
T5 sequence: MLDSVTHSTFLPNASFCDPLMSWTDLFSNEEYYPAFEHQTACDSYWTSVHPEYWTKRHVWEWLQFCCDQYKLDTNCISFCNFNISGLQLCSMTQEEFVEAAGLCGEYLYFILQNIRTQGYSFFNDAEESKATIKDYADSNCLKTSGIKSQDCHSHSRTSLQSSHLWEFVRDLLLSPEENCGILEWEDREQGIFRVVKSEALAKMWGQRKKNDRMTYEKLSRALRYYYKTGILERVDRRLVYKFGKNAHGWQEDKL
Outline: as §1

[6] = biological target: T6, ETV3 (Homo sapiens, UniProt P41162-2 1-143)
T6 sequence: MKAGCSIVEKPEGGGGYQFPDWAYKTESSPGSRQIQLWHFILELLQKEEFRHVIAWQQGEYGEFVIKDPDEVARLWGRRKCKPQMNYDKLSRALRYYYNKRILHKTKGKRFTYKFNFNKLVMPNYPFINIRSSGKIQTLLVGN
Outline: as §1

[7] = biological target: ETV6 (Homo sapiens, UniProt P41212 1-452)
Outline: as §1

[8] = biological target: T7, ERF (Homo sapiens, UniProt P50548 1-548)
T7 sequence: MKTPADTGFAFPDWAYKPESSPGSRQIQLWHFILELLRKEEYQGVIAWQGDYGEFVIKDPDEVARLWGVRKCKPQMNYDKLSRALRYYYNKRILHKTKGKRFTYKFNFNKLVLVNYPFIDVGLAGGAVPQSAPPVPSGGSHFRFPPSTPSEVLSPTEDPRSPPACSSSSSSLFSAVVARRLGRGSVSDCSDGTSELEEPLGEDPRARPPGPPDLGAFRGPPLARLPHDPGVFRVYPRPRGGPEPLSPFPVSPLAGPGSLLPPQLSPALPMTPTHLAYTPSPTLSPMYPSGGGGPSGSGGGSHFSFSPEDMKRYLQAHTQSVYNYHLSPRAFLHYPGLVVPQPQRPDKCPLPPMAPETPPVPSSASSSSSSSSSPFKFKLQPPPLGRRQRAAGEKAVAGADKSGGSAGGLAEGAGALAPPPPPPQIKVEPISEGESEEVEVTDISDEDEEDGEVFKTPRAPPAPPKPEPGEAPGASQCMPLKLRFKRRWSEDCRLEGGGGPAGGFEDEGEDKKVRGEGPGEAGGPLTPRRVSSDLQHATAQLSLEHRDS
Outline: as §1

Chain of ETV6 (P41212 whole entry): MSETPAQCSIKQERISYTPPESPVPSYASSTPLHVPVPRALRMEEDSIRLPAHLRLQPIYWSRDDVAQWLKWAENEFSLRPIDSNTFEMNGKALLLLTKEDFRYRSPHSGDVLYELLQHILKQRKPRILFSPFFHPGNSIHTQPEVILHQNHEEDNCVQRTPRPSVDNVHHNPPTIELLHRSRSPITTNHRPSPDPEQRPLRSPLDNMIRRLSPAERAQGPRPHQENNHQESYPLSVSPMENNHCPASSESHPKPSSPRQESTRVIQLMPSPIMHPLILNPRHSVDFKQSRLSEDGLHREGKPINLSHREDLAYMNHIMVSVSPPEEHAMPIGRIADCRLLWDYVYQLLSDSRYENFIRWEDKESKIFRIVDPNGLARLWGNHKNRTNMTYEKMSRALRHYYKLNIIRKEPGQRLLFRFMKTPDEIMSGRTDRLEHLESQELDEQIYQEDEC

Sequence | binding signal [1] | binding signal [2] | binding signal [3] | binding signal [4] | binding signal [5] | binding signal [6] | binding signal [7] | binding signal [8]
TGCCCT | 1.11 fold enrichment (6-mer frequency, TF over GST control) | 1.21 fold enrichment (6-mer frequency, TF over GST control) | 1.15 fold enrichment (6-mer frequency, TF over GST control) | 1.08 fold enrichment (6-mer frequency, TF over GST control) | 1 fold enrichment (6-mer frequency, TF over GST control) | 1.1 fold enrichment (6-mer frequency, TF over GST control) | 1.15 fold enrichment (6-mer frequency, TF over GST control) | –
TCATAA | 1 fold enrichment (6-mer frequency, TF over GST control) | 1.01 fold enrichment (6-mer frequency, TF over GST control) | 1.01 fold enrichment (6-mer frequency, TF over GST control) | – | 1.02 fold enrichment (6-mer frequency, TF over GST control) | – | – | –
CAAGGT | 1.12 fold enrichment (6-mer frequency, TF over GST control) | 1.11 fold enrichment (6-mer frequency, TF over GST control) | 1.03 fold enrichment (6-mer frequency, TF over GST control) | 1.1 fold enrichment (6-mer frequency, TF over GST control) | – | 1.02 fold enrichment (6-mer frequency, TF over GST control) | 1.01 fold enrichment (6-mer frequency, TF over GST control) | –
GAAAGA | 1.03 fold enrichment (6-mer frequency, TF over GST control) | 1.02 fold enrichment (6-mer frequency, TF over GST control) | – | 1.1 fold enrichment (6-mer frequency, TF over GST control) | – | 1.01 fold enrichment (6-mer frequency, TF over GST control) | 1.09 fold enrichment (6-mer frequency, TF over GST control) | –
AGACCT | 1.07 fold enrichment (6-mer frequency, TF over GST control) | 1.01 fold enrichment (6-mer frequency, TF over GST control) | – | – | 1.05 fold enrichment (6-mer frequency, TF over GST control) | – | 1.11 fold enrichment (6-mer frequency, TF over GST control) | –
AATCGA | 1.04 fold enrichment (6-mer frequency, TF over GST control) | – | – | 1.08 fold enrichment (6-mer frequency, TF over GST control) | – | 1.07 fold enrichment (6-mer frequency, TF over GST control) | 1.01 fold enrichment (6-mer frequency, TF over GST control) | –
GCAATG | – | – | – | 1.14 fold enrichment (6-mer frequency, TF over GST control) | – | 1.03 fold enrichment (6-mer frequency, TF over GST control) | 1.12 fold enrichment (6-mer frequency, TF over GST control) | 1.02 fold enrichment (6-mer frequency, TF over GST control)
GAATAT | 1.05 fold enrichment (6-mer frequency, TF over GST control) | 1.05 fold enrichment (6-mer frequency, TF over GST control) | 1.02 fold enrichment (6-mer frequency, TF over GST control) | 1.1 fold enrichment (6-mer frequency, TF over GST control) | 1.12 fold enrichment (6-mer frequency, TF over GST control) | 1.12 fold enrichment (6-mer frequency, TF over GST control) | 1.07 fold enrichment (6-mer frequency, TF over GST control) | –
CATAAA | 1.06 fold enrichment (6-mer frequency, TF over GST control) | – | – | – | – | – | – | –
GAACCA | 1.01 fold enrichment (6-mer frequency, TF over GST control) | – | – | – | 1.01 fold enrichment (6-mer frequency, TF over GST control) | – | – | –
GTATCA | 1.09 fold enrichment (6-mer frequency, TF over GST control) | 1.05 fold enrichment (6-mer frequency, TF over GST control) | 1.08 fold enrichment (6-mer frequency, TF over GST control) | 1.04 fold enrichment (6-mer frequency, TF over GST control) | 1.03 fold enrichment (6-mer frequency, TF over GST control) | 1.09 fold enrichment (6-mer frequency, TF over GST control) | 1.01 fold enrichment (6-mer frequency, TF over GST control) | –
AAATCG | 1.09 fold enrichment (6-mer frequency, TF over GST control) | – | – | 1.08 fold enrichment (6-mer frequency, TF over GST control) | – | 1.03 fold enrichment (6-mer frequency, TF over GST control) | 1.05 fold enrichment (6-mer frequency, TF over GST control) | –
TCAACG | 1.07 fold enrichment (6-mer frequency, TF over GST control) | 1.13 fold enrichment (6-mer frequency, TF over GST control) | 1.05 fold enrichment (6-mer frequency, TF over GST control) | 1 fold enrichment (6-mer frequency, TF over GST control) | – | 1.14 fold enrichment (6-mer frequency, TF over GST control) | – | –
ATCCAA | 1.2 fold enrichment (6-mer frequency, TF over GST control) | 1.18 fold enrichment (6-mer frequency, TF over GST control) | 1.22 fold enrichment (6-mer frequency, TF over GST control) | 1.19 fold enrichment (6-mer frequency, TF over GST control) | 1.11 fold enrichment (6-mer frequency, TF over GST control) | 1.11 fold enrichment (6-mer frequency, TF over GST control) | 1.11 fold enrichment (6-mer frequency, TF over GST control) | –
CTAGGC | 1.07 fold enrichment (6-mer frequency, TF over GST control) | 1.01 fold enrichment (6-mer frequency, TF over GST control) | 1 fold enrichment (6-mer frequency, TF over GST control) | 1.2 fold enrichment (6-mer frequency, TF over GST control) | 1.04 fold enrichment (6-mer frequency, TF over GST control) | 1.09 fold enrichment (6-mer frequency, TF over GST control) | 1.06 fold enrichment (6-mer frequency, TF over GST control) | –
AAAGCC | – | – | – | – | – | 1.05 fold enrichment (6-mer frequency, TF over GST control) | 1.01 fold enrichment (6-mer frequency, TF over GST control) | 1.01 fold enrichment (6-mer frequency, TF over GST control)
AGTAAT | 1.07 fold enrichment (6-mer frequency, TF over GST control) | 1.15 fold enrichment (6-mer frequency, TF over GST control) | 1.1 fold enrichment (6-mer frequency, TF over GST control) | 1.19 fold enrichment (6-mer frequency, TF over GST control) | 1.2 fold enrichment (6-mer frequency, TF over GST control) | 1.03 fold enrichment (6-mer frequency, TF over GST control) | 1.15 fold enrichment (6-mer frequency, TF over GST control) | –
ACACCA | 1.04 fold enrichment (6-mer frequency, TF over GST control) | – | – | – | 1.01 fold enrichment (6-mer frequency, TF over GST control) | 1.02 fold enrichment (6-mer frequency, TF over GST control) | – | –
TCAGCA | – | 1.05 fold enrichment (6-mer frequency, TF over GST control) | – | 1.11 fold enrichment (6-mer frequency, TF over GST control) | – | – | 1.02 fold enrichment (6-mer frequency, TF over GST control) | –
TAAGCG | 1.03 fold enrichment (6-mer frequency, TF over GST control) | 1.05 fold enrichment (6-mer frequency, TF over GST control) | – | – | 1.01 fold enrichment (6-mer frequency, TF over GST control) | 1.05 fold enrichment (6-mer frequency, TF over GST control) | 1.01 fold enrichment (6-mer frequency, TF over GST control) | –
